Data as given in PubChem BioAssay.
Active and inactive are the calls of the source. The rule behind the calls is not given here.

molecular target: Pantothenate synthetase (Mycobacterium tuberculosis (strain ATCC 25618 / H37Rv)) (UniProt P9WIL5); assay: Coupled enzyme confirmation of inhibitors against recombinant Mtb PanC (AID 375); conditions: coupled enzyme assay; at 10 µM, stronger effect = higher value;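 note: 0% = full reaction with vehicle and 100% = no enzyme background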
Sequence (P9WIL5 whole entry, looked up): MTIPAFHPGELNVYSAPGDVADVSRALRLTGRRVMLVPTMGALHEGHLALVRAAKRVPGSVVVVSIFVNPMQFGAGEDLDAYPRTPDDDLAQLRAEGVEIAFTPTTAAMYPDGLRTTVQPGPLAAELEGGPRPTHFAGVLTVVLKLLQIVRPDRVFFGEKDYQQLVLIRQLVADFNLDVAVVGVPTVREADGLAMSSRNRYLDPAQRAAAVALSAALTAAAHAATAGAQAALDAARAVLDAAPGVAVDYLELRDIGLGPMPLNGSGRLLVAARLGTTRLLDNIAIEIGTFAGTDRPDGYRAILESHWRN

SMILES	inhibition
Cc1ccc2[nH]c(=O)c(-c3noc(-c4ccncc4)n3)cc2c1	2% (inactive)
CCCC(=O)Nc1ccc2oc(-c3cccnc3)nc2c1	0% (inactive)
COc1cccc(C(=O)Nc2cc(C)c3c(=O)oc4ccccc4c3n2)c1	0% (inactive)
Cc1cc(=O)[nH]c2c1cnn2Cc1ccccc1	1% (inactive)
c1cn(C23CC4CC(CC(C4)C2)C3)cn1	0% (inactive)
CCC(=O)Nc1cccc(Br)c1	2% (inactive)
COc1ccc(OC)c(NC(=O)c2nnn(Cc3ccc(Br)cc3F)c2N)c1	0% (inactive)
CC1CCN(C(=O)CN2C(=O)C(C)(C)Oc3ccc(C(=O)NC4CCCC4)cc32)CC1	0% (inactive)
O=C1c2ccccc2C(=O)N1C/C=C/CN1C(=O)c2ccccc2C1=O	0% (inactive)
CC(C)(C)n1ncc2c(=O)n(CC(=O)NCc3ccc(F)cc3)cnc21	4% (inactive)
Brc1ccc(-c2nnc3sc(CN4CCC5(CC4)OCCO5)cn23)cc1	0% (inactive)
CCCCc1c(O)nc(N2CCN(Cc3ccccc3)CC2)[nH]c1=O	7% (inactive)
C=CCNc1oc(-c2cccc3ccccc23)nc1C#N	0% (inactive)
CC1(C)CN=C(N2CCN(c3ncnc4sc5c(c34)CCCC5)CC2)S1	0% (inactive)
COc1ccc(-n2c(SCC(=O)c3c(N)n(C)c(=O)n(C)c3=O)nc3ccccc32)cc1	0% (inactive)
COc1ccc(OC)c(N(CC(=O)N2CCN(c3cc(Cl)ccc3C)CC2)S(C)(=O)=O)c1	2% (inactive)
CCCCOC(=O)Nc1nccs1	9% (inactive)
CCCC(=O)N(c1ccc2oc(=O)sc2c1)S(=O)(=O)c1ccccc1	0% (inactive)
Cc1ccc(OC(=O)CCc2c(C)nc3ncnn3c2C)cc1	0% (inactive)
CSc1c(C#N)c(N)c(C#N)c2c1COC(C)(C)C2	0% (inactive)

SMILES	inhibition
Fc1cccc2sc(N3CCOCC3)nc12	1% (inactive)
CCOc1ccccc1NC(=O)NC1CCN(CC(=O)Nc2ccc3c(c2)OCCO3)CC1	0% (inactive)
O=C(c1ccccc1Oc1nnnn1-c1ccccc1)N1CCOCC1	0% (inactive)
CCS(=O)(=O)c1nc2ccccc2n1CC(=O)N1CCCCC1	6% (inactive)
COc1ccccc1S(=O)(=O)Cc1ccc(C(=O)N2CCN(c3ccc(C)cc3)C(C)C2)o1 (centres undefined)	13% (inactive)
Cc1nc(/N=C(\N)Nc2ccccc2)nc2ccccc12	0% (inactive)
CCSCCC(NC1=CC(=O)CC(C)(C)C1)C(=O)O (centres undefined)	0% (inactive)
O=C1CCNc2cc3ccccc3cc21	3% (inactive)
COC(=O)c1[nH]c(C)c(/C(O)=C2\C(=O)C(=O)N(CCN(C)C)C2c2ccccc2OC)c1C (centres undefined)	1% (inactive)
Cc1ccc(OC(=O)NC2CCS(=O)(=O)C2)cc1C (centres undefined)	0% (inactive)
CC1(C)CC(=O)C(C=NC(CCC(N)=O)C(=O)O)=C(O)C1 (centres undefined)	3% (inactive)
Cc1n[nH]c(C)c1S(=O)(=O)Nc1ccc2c(c1)OCCO2	0% (inactive)
CCOC(=O)c1c(-c2ccc(C)o2)csc1NC(=O)COC(=O)c1cccs1	5% (inactive)
COC(=O)c1sc(NC(=O)c2ccoc2C)nc1C	0% (inactive)
COC(=O)c1cccc(Nc2cc(C)nc(-c3ccccc3O)n2)c1	1% (inactive)
CCOC(=O)N1CCC(NC(=O)c2ccc(OC)c(CN3CC(=O)N4CCCC4C3=O)c2)CC1 (centres undefined)	0% (inactive)
CN(C)C(=O)Oc1ccc[n+](C)c1	4% (inactive)
Cc1cccc(CCNC(=O)CCc2nc(-c3ccccc3F)no2)c1	0% (inactive)
CCOC(=O)C1=C(C)NC(C)=C(C(=O)OC)C1c1cccc([N+](=O)[O-])c1 (centres undefined)	7% (inactive)
